Calls of active or inactive are those of the source. Rule for the calls: active = hit-call score of the fitted dose curve at least 0.9, where 1 is the maximum; inactive = score below 0.9.
Legend:
Conditions in all cases: mRNA level, 48 h; actives raise or lower the signal
CYP2C9 (gene 1559) = experiment: LTEA_HepaRG_CYP2C9: Life Technologies and Expression Analysis (LTEA) Assay for CYP2C9 using HepaRG (AID 2283484)
Summary of the method: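 HepaRG, 48 h dosing, 8-pt half-log series, top 100 uM, 0.5% DMSO vehicle. Read-out: CYP2C9 transcript by TaqMan qRT-PCR, housekeeping-normalized (ACTB/GAPDH/POLR2A). Gain or loss fitted vs DMSO baseline.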

CYP2E1 (gene 1571) = experiment: LTEA_HepaRG_CYP2E1: Life Technologies and Expression Analysis (LTEA) Assay for CYP2E1 using HepaRG (AID 2283485)
Summary of the method: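 Readout is qRT-PCR of CYP2E1 mRNA, normalized to three housekeeping genes and fitted bidirectionally against 0.5% DMSO. HepaRG cells were dosed 48 h at eight concentrations, highest 100 uM with half-log dilutions.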

CYP4A11 (gene 1579) = experiment: LTEA_HepaRG_CYP4A11: Life Technologies and Expression Analysis (LTEA) Assay for CYP4A11 using HepaRG (AID 2283486)
Summary of the method: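 Differentiated HepaRG cells, 48 h after plating, exposed in duplicate for 48 h to 8 half-log concentrations up to 100 uM in 0.5% DMSO in serum-free induction medium. CYP4A11 mRNA measured by TaqMan qRT-PCR, normalized to ACTB, GAPDH and POLR2A.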

[1] = read-out: Cytochrome P450 3A4 (Homo sapiens) (UniProt P08684); experiment: LTEA_HepaRG_CYP3A4: Life Technologies and Expression Analysis (LTEA) Assay for CYP3A4 using HepaRG (AID 2283487)
Summary of the method: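 HepaRG, 48 h exposure, 8-pt CRC from 100 uM (half-log), 0.5% DMSO, duplicates; serum-free induction medium. Readout: CYP3A4 mRNA, qRT-PCR, ACTB/GAPDH/POLR2A normalization. Bidirectional fit vs DMSO.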

[2] = read-out: DNA damage-inducible transcript 3 (DDIT3), DDIT3 (gene 1649); experiment: LTEA_HepaRG_DDIT3: Life Technologies and Expression Analysis (LTEA) Assay for DNA damage-inducible transcript 3 (DDIT3) using HepaRG (AID 2283488)
Summary of the method: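 Cells are human HepaRG liver cells treated for 48 h with eight half-log concentrations up to 100 uM in 0.5% DMSO. Transcript levels come from qRT-PCR normalized to three housekeeping genes, with activity fitted in both directions relative to vehicle.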

[3] = read-out: Early growth response protein 1 (EGR1) transcription factor, EGR1 (gene 1958); experiment: LTEA_HepaRG_EGR1: Life Technologies and Expression Analysis (LTEA) Assay for Early growth response protein 1 (EGR1) transcription factor using HepaRG (AID 2283490)
Summary of the method: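 HepaRG, 48 h exposure, 8-pt half-log series from 100 uM, 0.5% DMSO vehicle; EGR1 transcript by TaqMan qRT-PCR (Fluidigm array), housekeeping-normalized; bidirectional fit relative to DMSO baseline.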

[4] = read-out: Ezrin (EZR), EZR (gene 7430); experiment: LTEA_HepaRG_EZR: Life Technologies and Expression Analysis (LTEA) Assay for Ezrin (EZR) using HepaRG (AID 2283491)
Summary of the method: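 Read-out is EZR transcript level by qRT-PCR, normalized to three housekeeping genes and fitted bidirectionally against the DMSO control. Human HepaRG cells received test chemicals for 48 h at eight half-log concentrations up to 100 uM in 0.5% DMSO.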

[5] = read-out: Cytochrome P450 3A7 (Homo sapiens) (UniProt P24462); experiment: LTEA_HepaRG_CYP3A7: Life Technologies and Expression Analysis (LTEA) Assay for CYP3A7 using HepaRG (AID 2283492)
Summary of the method: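 Differentiated HepaRG cells in serum-free induction medium exposed 48 h in duplicate to 8-point half-log series from 100 uM top in 0.5% DMSO. CYP3A7 mRNA by qRT-PCR, normalized to ACTB/GAPDH/POLR2A, bidirectional fit versus DMSO.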

CYP3A5 (gene 1577) = experiment: LTEA_HepaRG_CYP3A5: Life Technologies and Expression Analysis (LTEA) Assay for CYP3A5 using HepaRG (AID 2283493)
Summary of the method: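 Human HepaRG hepatic cells receive 48 h chemical treatment at eight concentrations (half-log steps from 100 uM) in 0.5% DMSO. Expression of CYP3A5 is quantified by Fluidigm qRT-PCR and normalized to three reference genes.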

[6] = read-out: Fatty Acid-Binding Protein 1 (FABP1), FABP1 (gene 2168); experiment: LTEA_HepaRG_FABP1: Life Technologies and Expression Analysis (LTEA) Assay for Fatty Acid-Binding Protein 1 (FABP1) using HepaRG (AID 2283494)
Summary of the method: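 qRT-PCR readout of FABP1 transcript (normalized to three housekeeping genes) after 48 h chemical exposure of HepaRG cells; eight concentrations, half-log steps, max 100 uM, 0.5% DMSO vehicle; gain or loss fitted relative to DMSO baseline.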

[7] = read-out: Glutathione S-Transferase (GSTA2), GSTA2 (gene 2939); experiment: LTEA_HepaRG_GSTA2: Life Technologies and Expression Analysis (LTEA) Assay for Glutathione S-Transferase (GSTA2) using HepaRG (AID 2283497)
Summary of the method: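 qRT-PCR readout of GSTA2 transcript, normalized to three housekeeping genes, fitted bidirectionally against 0.5% DMSO baseline. Differentiated HepaRG cells received compound for 48 h at 8 concentrations (top 100 uM, half-log steps).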

[8] = read-out: Glutamate-cysteine ligase catalytic (GCLC), GCLC (gene 2729); experiment: LTEA_HepaRG_GCLC: Life Technologies and Expression Analysis (LTEA) Assay for Glutamate-cysteine ligase catalytic (GCLC) using HepaRG (AID 2283498)
Summary of the method: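 HepaRG, 48 h exposure, 8-pt half-log series from 100 uM, 0.5% DMSO vehicle; TaqMan qRT-PCR for GCLC mRNA, housekeeping-normalized; bidirectional curve fit vs DMSO baseline.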

[9] = read-out: growth arrest and DNA damage 45 (GADD45G), GADD45G (gene 10912); experiment: LTEA_HepaRG_GADD45G: Life Technologies and Expression Analysis (LTEA) Assay for growth arrest and DNA damage 45 (GADD45G) using HepaRG (AID 2283499)
Summary of the method: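 Differentiated human HepaRG cells, 48 h post-plating, exposed 48 h in serum-free induction medium to 8 half-log concentrations (top 100 uM, 0.5% DMSO) in duplicate. GADD45G mRNA measured by Fluidigm TaqMan qRT-PCR, normalized to ACTB, GAPDH, POLR2A; bidirectional fit versus DMSO.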

[10] = read-out: Glutamate-cysteine ligase regulatory (GCLM), GCLM (gene 2730); experiment: LTEA_HepaRG_GCLM: Life Technologies and Expression Analysis (LTEA) Assay for Glutamate-cysteine ligase regulatory (GCLM) using HepaRG (AID 2283500)
Summary of the method: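 Endpoint is GCLM transcript level by qRT-PCR, normalized to three housekeeping genes, after 48 h chemical exposure of human HepaRG cells (0.5% DMSO vehicle, top 100 uM, half-log dilutions). Fitting was bidirectional relative to DMSO.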

[11] = read-out: Glutathione S-transferase M3 (GSTM3), GSTM3 (gene 2947); experiment: LTEA_HepaRG_GSTM3: Life Technologies and Expression Analysis (LTEA) Assay for Glutathione S-transferase M3 (GSTM3) using HepaRG (AID 2283501)
Summary of the method: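 Differentiated human HepaRG cells were exposed in duplicate for 48 h in serum-free induction medium, 8 points from 100 uM top in half-log steps, 0.5% DMSO. GSTM3 mRNA was measured by TaqMan qRT-PCR, normalized to ACTB, GAPDH and POLR2A; bidirectional fit versus DMSO.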

[12] = read-out: Heat shock 70 kDa protein 1 (HSPA1A), gene 3303; experiment: LTEA_HepaRG_HSPA1A: Life Technologies and Expression Analysis (LTEA) Assay for Heat shock 70 kDa protein 1 (HSPA1A) using HepaRG (AID 2283502)
Summary of the method: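 Cells were plated and cultured for 48 h, then switched to serum-free induction medium. Chemicals were added at eight half-log concentrations up to 100 uM for 48 h. RNA was then isolated and HSPA1A measured by qRT-PCR with bidirectional curve fitting against DMSO.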

[13] = read-out: Hypoxia-inducible factor 1-alpha (Homo sapiens) (UniProt Q16665); experiment: LTEA_HepaRG_HIF1A: Life Technologies and Expression Analysis (LTEA) Assay for Hypoxia-inducible factor 1 (HIF1A) Trancription factor using HepaRG (AID 2283503)
Summary of the method: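 HIF1A transcript level read by qRT-PCR (ACTB, GAPDH, POLR2A normalization) after 48 h chemical exposure of HepaRG cultures. Eight half-log concentrations, top 100 uM, 0.5% DMSO vehicle, duplicates; bidirectional curve fit against DMSO baseline.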

[14] = read-out: Pro-epidermal growth factor (Homo sapiens) (UniProt P01133); experiment: LTEA_HepaRG_EGF: Life Technologies and Expression Analysis (LTEA) Assay for Epidermal growth factor (EGF) using HepaRG (AID 2283489)
Summary of the method: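 HepaRG cells (~100,000/well, 48 h pre-culture) exposed in duplicate for 48 h in serum-free induction medium to 8 half-log concentrations up to 100 uM in 0.5% DMSO. EGF mRNA by qRT-PCR, normalized to ACTB/GAPDH/POLR2A; bidirectional fit versus DMSO.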

[15] = read-out: Cytochrome P450 4A22 (Homo sapiens) (UniProt Q5TCH4); experiment: LTEA_HepaRG_CYP4A22: Life Technologies and Expression Analysis (LTEA) Assay for Cytochrome P450 4A22 (CYP4A22) using HepaRG (AID 2283495)
Summary of the method: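 Differentiated HepaRG cells in serum-free induction medium exposed 48 h in duplicate to eight half-log concentrations up to 100 uM in 0.5% DMSO. CYP4A22 mRNA quantified by TaqMan qRT-PCR, normalized to ACTB, GAPDH and POLR2A; bidirectional fit versus DMSO.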

[16] = read-out: Cytochrome P450 7A1 (Homo sapiens) (UniProt P22680); experiment: LTEA_HepaRG_CYP7A1: Life Technologies and Expression Analysis (LTEA) Assay for Cytochrome P450 7A1 (CYP7A1) using HepaRG (AID 2283496)
Summary of the method: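 HepaRG, 48 h exposure, 8-pt half-log series from 100 uM, 0.5% DMSO vehicle, duplicates. Readout: TaqMan qRT-PCR mRNA vs three housekeeping genes; bidirectional curve fit against DMSO baseline.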

Measured: AC50

Chain of Cytochrome P450 3A4 (Homo sapiens) (P08684 whole entry, looked up): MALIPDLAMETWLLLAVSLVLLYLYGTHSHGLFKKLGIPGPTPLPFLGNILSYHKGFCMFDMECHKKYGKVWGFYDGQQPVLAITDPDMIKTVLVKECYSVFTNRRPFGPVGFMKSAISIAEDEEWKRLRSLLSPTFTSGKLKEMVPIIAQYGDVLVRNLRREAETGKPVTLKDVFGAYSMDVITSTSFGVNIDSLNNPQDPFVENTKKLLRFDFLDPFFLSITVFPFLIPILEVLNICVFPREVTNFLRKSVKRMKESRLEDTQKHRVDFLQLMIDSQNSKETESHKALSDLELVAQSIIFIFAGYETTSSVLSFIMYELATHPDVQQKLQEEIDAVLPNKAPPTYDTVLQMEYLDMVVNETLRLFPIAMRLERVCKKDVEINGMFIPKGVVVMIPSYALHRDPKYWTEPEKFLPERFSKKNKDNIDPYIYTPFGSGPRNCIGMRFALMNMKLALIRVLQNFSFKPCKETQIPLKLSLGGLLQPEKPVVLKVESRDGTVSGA
Chain of Cytochrome P450 3A7 (Homo sapiens) (P24462 whole entry, looked up): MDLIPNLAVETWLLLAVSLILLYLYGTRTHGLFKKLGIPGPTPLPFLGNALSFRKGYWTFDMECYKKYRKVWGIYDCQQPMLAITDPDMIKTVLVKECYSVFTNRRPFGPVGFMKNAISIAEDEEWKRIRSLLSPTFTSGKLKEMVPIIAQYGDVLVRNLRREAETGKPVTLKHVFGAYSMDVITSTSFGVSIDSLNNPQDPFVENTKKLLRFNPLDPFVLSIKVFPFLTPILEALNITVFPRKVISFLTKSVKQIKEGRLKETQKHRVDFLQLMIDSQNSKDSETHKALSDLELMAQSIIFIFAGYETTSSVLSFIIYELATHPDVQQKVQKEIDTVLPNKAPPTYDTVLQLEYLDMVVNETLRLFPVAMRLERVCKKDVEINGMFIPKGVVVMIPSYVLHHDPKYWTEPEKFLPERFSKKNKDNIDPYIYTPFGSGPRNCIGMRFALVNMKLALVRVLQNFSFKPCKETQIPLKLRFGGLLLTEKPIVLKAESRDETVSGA
Chain of Hypoxia-inducible factor 1-alpha (Homo sapiens) (Q16665 whole entry, looked up): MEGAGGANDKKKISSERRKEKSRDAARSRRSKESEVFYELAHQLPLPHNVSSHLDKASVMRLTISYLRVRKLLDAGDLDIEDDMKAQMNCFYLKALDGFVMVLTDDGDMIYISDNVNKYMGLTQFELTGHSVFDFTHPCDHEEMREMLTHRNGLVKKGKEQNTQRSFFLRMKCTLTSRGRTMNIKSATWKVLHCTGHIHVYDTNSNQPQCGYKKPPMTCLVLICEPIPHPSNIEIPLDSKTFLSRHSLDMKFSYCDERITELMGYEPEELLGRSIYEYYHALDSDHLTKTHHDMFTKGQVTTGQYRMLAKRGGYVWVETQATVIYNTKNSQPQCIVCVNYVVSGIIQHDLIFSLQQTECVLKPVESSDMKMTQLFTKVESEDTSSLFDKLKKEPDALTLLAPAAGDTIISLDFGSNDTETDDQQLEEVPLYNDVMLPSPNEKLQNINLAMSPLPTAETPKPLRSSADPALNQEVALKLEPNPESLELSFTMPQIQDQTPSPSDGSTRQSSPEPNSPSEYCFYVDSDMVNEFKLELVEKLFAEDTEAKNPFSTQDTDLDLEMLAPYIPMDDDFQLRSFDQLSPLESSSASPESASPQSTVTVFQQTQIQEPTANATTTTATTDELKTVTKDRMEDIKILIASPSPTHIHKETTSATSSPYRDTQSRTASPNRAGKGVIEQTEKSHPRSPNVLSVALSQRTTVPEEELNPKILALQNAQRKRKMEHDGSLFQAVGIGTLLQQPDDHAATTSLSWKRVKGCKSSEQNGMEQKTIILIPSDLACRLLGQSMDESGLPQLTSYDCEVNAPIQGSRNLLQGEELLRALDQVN

CC(C)CCO
inactive: CYP2C9 (gene 1559) | CYP2E1 (gene 1571) | CYP4A11 (gene 1579) | [1] | [2] | [3] | [4] | [5] | CYP3A5 (gene 1577) | [6] | [7] | [8] | [9] | [10] | [11] | [12] | [13]

C[C@](N)(Cc1ccc(O)c(O)c1)C(=O)O
inactive: CYP2C9 (gene 1559) | CYP2E1 (gene 1571) | CYP4A11 (gene 1579) | [1] | [2] | [14] | [3] | [4] | [5] | CYP3A5 (gene 1577) | [6] | [15] | [16] | [7] | [8] | [9] | [10] | [11] | [12] | [13]

O=C(OC[C@H]1O[C@@H](OC(=O)c2cc(O)c(O)c(OC(=O)c3cc(O)c(O)c(O)c3)c2)[C@H](OC(=O)c2cc(O)c(O)c(OC(=O)c3cc(O)c(O)c(O)c3)c2)[C@@H](OC(=O)c2cc(O)c(O)c(OC(=O)c3cc(O)c(O)c(O)c3)c2)[C@@H]1OC(=O)c1cc(O)c(O)c(OC(=O)c2cc(O)c(O)c(O)c2)c1)c1cc(O)c(O)c(OC(=O)c2cc(O)c(O)c(O)c2)c1
active: CYP2C9 (gene 1559) 10.4 µM | CYP2E1 (gene 1571) 5.26 µM | CYP4A11 (gene 1579) 10.4 µM | [1] 11.3 µM | [2] 4.58 µM | [5] 8.99 µM | CYP3A5 (gene 1577) 4.94 µM | [6] 7.91 µM | [15] 12.4 µM | [16] 9.29 µM | [9] 25.6 µM | [10] 15.2 µM
inactive: [14] | [3] | [4] | [8] | [11] | [12] | [13]

Cc1ccc(O)cc1
inactive: [2] | [14] | [3] | [4] | [6] | [7] | [8] | [9] | [10] | [11] | [12]

CC(=O)c1ccc2c(c1)[C@H](NC(=O)c1ccc(F)cc1)[C@@H](O)C(C)(C)O2
active: [1] 18 µM | [5] 34.2 µM
inactive: CYP2C9 (gene 1559) | CYP2E1 (gene 1571) | CYP4A11 (gene 1579) | [2] | [14] | [3] | [4] | CYP3A5 (gene 1577) | [6] | [15] | [16] | [7] | [8] | [9] | [10] | [11] | [12] | [13]

— PubChem BioAssay (EPA / NIEHS)
